Measured values from PubChem BioAssay (NCATS).
Results filed as inconclusive are left out. The source made the active and inactive calls. Unless noted, calls follow the shape of the dose curve; as a rule, active = well fitted curve in the direction sought with a large enough effect; inconclusive = small, poorly fitted or top-dose-only effect, or another doubt; inactive = no such curve, though single readings can be large; an effect the other way counts as inactive or inconclusive.

What was measured:
[1] = biological target: Lysosomal acid glucosylceramidase (Homo sapiens) (UniProt P04062); assay: Glucocerebrosidase-p2 (AID 348; in the data active = potency below about 10 µM; also: potency is read from the fitted curve at half-maximal effect); conditions: purified GBA, blue fluorogenic substrate, 40 min
Lysosomal acid glucosylceramidase (Homo sapiens), sequence (P04062 whole entry, looked up): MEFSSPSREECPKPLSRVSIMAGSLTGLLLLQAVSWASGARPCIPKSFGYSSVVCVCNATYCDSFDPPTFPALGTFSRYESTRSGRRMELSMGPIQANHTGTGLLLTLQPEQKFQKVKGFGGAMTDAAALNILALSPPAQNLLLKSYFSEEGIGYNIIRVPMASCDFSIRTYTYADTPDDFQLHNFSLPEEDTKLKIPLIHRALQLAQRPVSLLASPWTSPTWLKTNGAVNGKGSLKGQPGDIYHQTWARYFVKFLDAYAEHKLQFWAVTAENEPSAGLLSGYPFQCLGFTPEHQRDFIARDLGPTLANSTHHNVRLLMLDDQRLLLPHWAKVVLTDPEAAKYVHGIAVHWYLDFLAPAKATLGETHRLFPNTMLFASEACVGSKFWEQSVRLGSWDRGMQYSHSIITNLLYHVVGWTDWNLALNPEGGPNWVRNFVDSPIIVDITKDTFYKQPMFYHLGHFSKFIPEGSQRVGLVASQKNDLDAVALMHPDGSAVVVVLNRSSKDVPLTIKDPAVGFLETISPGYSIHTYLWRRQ
Method in brief: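 Compounds titrated from 0.6 nM upwards against 0.2 nM enzyme in pH 5.9 citric acid/KH2PO4, taurocholate, tween-20; blue fluorogenic substrate 80 uM, 40 min room temperature, stopped and read Ex 365/Em 440 for AC50.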

[2] = NFAT Signaling Pathway (AID 444; active = well fitted curve in either direction with a large enough effect, not every such curve was filed as active;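 also: carbachol stimulus at about its EC50 of 1 µM final; % is scaled to controls: 0 for no effect and ±100 for the full control effect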); conditions: Jurkat NFAT-bla M1, carbachol, beta-lactamase ratio, 5 h; at 7.69 µM (top of the series) unless noted
Method in brief: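 Read-out: CCF4 FRET ratio (460 nm/530 nm) after 1 h RT dye loading, used for %activity and AC50 from titration series. Cells: Jurkat NFAT-β-lactamase/M1 line, treated with compound plus 1 uM carbachol for 5 h, 37 °C.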

[3] = Stat Signaling Pathway (AID 446; active = well fitted curve in either direction with a large enough effect, not every such curve was filed as active;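 also: ME-180 cervical cancer cells given 40 pM IL-6 alongside compound; SIE-controlled beta-lactamase reporter measured as 460/530 nm FRET emission ratio; % is scaled to controls: 0 for no effect and ±100 for the full control effect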); conditions: ME-180 SIE beta-lactamase reporter, IL-6 stimulated, 5 h; at 7.69 µM (top of the series) unless noted
Method in brief: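 ME-180 cells carrying a SIE-driven beta-lactamase reporter are stimulated with 40 pM IL-6 for 5 h at 37C in the presence of compound. The 460/530 nm FRET substrate ratio is read after 2.5 h at RT. Data are normalised to 300 pM IL-6 and to 125 nM JAK inhibitor controls.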

[4] = biological target: Glucocorticoid receptor (Homo sapiens) (UniProt P04150); assay: GR-GFP Redistribution (AID 450;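 active = compounds whose dose series gives a full or clear partial fitted curve of increased nuclear translocation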; also: potency is read from the fitted curve at half-maximal effect); conditions: U2OS GR-GFP nuclear translocation, laser cytometry, 2 h
[5] = biological target: Glucocorticoid receptor (Homo sapiens) (UniProt P04150); assay: GR-EFC Redistribution (AID 451; calls by dose curve; also: potency is read from the fitted curve at half-maximal effect); conditions: CHO-K1 GR-EFC translocation, beta-gal luminescence, 2 h
Method in brief: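 Translocation of GR-ED fusion to nuclear EA restores b-gal, read by luminescence after 1 h room-temperature detection. Engineered CHO-K1 biosensor cells, 1,000/well, exposed 2 h at 37 C to titrations up to 46 uM final.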

[6] = biological target: Mitogen-activated protein kinase 10 (Mus musculus) (UniProt Q61831); assay: JNK3 AlphaScreen Assay (AID 530; active = well fitted curve in either direction with a large enough effect, not every such curve was filed as active;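 also: kinase came from lysate of stimulated human HepG2 cells; signal reports phosphorylation of biotinylated GST-cJun 1-79 at Ser73 with 10 µM ATP; % is scaled to controls: 0 for no effect and ±100 for the full control effect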)
Method in brief: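 Compound titrations were preincubated 15 minutes at room temperature with substrate, antibody and pre-activated JNK3-containing HepG2 lysate. Reactions were started with 10 uM ATP and stopped with EDTA-containing bead buffer for AlphaScreen detection.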

[7] = biological target: Dual specificity protein kinase CLK4 (Homo sapiens) (UniProt Q9HAZ1); assay: qHTS Assay for Inhibitors of CDC-like Kinase 4 (Kinase-Glo Assay) (AID 1770); also: nearly all actives have a fitted effect of over 65% in size; also: potency is read from the fitted curve at half-maximal effect
Dual specificity protein kinase CLK4 (Homo sapiens), sequence (Q9HAZ1 whole entry, looked up): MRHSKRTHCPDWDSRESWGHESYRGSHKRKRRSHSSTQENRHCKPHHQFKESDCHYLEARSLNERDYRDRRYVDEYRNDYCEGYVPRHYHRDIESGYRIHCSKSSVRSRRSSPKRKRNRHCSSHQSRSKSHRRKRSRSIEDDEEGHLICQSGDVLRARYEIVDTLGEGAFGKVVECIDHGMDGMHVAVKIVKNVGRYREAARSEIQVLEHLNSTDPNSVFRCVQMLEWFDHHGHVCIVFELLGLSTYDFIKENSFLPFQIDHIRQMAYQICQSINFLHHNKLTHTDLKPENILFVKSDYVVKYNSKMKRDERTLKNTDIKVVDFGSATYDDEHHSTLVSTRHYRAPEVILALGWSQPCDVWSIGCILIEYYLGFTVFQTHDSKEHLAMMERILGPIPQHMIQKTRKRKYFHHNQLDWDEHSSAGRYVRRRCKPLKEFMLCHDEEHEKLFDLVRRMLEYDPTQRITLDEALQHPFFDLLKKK
Method in brief: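 25 nM Clk4 with 100 uM RS repeat peptide and 1 uM ATP (final) in Tris pH7.5, 10 mM MgCl2, 4.5 h at room temperature. Remaining ATP measured by Kinase-Glo luciferase luminescence.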

[8] = Primary qHTS for small molecule stabilizers of the endoplasmic reticulum resident proteome: Secreted ER Calcium Modulated Protein (SERCaMP) assay (AID 1508630); also: % is scaled to controls: 0 for no effect and ±100 for the full control effect
Method in brief: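 GLuc-SERCaMP-expressing SH-SY5Y cells, pretreated 16 h with compound, are challenged with thapsigargin to empty ER calcium stores; after 4 h, coelenterazine is added directly to the medium and luminescence is imaged.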

[9] = biological target: Rap guanine nucleotide exchange factor 3 (Homo sapiens) (UniProt O95398); assay: Confirmatory qHTS for antagonist of cAMP-regulated guanine nucleotide exchange factor 3 (EPAC1) (AID 1645880);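 also: plate controls were DMSO only for no effect and full effect of the ATA control for full effect; nearly all actives have a fitted effect of over 55% in size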
Rap guanine nucleotide exchange factor 3 (Homo sapiens), sequence (O95398 whole entry, looked up): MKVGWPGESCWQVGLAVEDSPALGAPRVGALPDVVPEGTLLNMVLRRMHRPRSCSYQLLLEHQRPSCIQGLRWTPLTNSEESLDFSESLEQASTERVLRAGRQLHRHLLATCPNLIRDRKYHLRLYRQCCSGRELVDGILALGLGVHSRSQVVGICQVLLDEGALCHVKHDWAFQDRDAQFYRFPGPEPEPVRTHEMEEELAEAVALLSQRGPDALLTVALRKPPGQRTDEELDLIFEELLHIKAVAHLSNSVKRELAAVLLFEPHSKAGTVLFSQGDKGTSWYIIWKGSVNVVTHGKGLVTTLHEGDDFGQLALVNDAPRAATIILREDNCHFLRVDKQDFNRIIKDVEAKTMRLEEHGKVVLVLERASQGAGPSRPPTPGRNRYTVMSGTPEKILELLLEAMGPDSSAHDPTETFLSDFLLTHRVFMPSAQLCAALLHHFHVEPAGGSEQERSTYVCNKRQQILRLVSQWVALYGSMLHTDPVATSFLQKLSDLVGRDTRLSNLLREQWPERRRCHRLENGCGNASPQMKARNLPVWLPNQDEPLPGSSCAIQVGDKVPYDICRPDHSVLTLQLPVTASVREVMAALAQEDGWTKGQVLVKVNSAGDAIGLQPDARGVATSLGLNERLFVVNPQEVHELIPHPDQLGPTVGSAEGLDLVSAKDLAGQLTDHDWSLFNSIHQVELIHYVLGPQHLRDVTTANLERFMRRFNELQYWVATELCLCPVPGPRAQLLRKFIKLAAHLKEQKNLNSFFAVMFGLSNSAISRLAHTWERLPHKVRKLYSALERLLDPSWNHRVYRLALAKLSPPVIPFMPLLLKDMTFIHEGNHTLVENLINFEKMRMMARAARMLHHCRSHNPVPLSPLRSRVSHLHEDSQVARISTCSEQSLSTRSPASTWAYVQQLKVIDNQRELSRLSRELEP
Method in brief: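 Nucleotide exchange uses 100 nM EPAC1, 250 nM RAP1B-BODIPY-GDP and 50 uM GDP, with compounds in a concentration-titration series. After 5 min at room temperature, fluorescence (480 nm ex/540 nm em) is read every 5 min for 30 min. Data are normalized to control ATA and DMSO.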

[10] = biological target: Rap guanine nucleotide exchange factor 3 (Homo sapiens) (UniProt O95398); assay: Confirmatory qHTS for agonist of cAMP-regulated guanine nucleotide exchange factor 3 (EPAC1) (AID 1645881);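 also: EPAC1 catalysed release of BODIPY-GDP from Rap1B seen as fluorescence loss; 100% = effect of cAMP agonist control; nearly all actives have a fitted effect of over 75% in size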
[11] = biological target: Rap guanine nucleotide exchange factor 4 (Homo sapiens) (UniProt Q8WZA2); assay: Confirmatory qHTS for agonist of cAMP-regulated guanine nucleotide exchange factor 4 (EPAC2) (AID 1645884);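 also: nucleotide exchange releases bodipy-GDP from Rap1 and this lowers its fluorescence; % is scaled to controls: 0 for no effect and ±100 for the full control effect; nearly all actives have a fitted effect of over 65% in size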
Rap guanine nucleotide exchange factor 4 (Homo sapiens), sequence (Q8WZA2 whole entry, looked up): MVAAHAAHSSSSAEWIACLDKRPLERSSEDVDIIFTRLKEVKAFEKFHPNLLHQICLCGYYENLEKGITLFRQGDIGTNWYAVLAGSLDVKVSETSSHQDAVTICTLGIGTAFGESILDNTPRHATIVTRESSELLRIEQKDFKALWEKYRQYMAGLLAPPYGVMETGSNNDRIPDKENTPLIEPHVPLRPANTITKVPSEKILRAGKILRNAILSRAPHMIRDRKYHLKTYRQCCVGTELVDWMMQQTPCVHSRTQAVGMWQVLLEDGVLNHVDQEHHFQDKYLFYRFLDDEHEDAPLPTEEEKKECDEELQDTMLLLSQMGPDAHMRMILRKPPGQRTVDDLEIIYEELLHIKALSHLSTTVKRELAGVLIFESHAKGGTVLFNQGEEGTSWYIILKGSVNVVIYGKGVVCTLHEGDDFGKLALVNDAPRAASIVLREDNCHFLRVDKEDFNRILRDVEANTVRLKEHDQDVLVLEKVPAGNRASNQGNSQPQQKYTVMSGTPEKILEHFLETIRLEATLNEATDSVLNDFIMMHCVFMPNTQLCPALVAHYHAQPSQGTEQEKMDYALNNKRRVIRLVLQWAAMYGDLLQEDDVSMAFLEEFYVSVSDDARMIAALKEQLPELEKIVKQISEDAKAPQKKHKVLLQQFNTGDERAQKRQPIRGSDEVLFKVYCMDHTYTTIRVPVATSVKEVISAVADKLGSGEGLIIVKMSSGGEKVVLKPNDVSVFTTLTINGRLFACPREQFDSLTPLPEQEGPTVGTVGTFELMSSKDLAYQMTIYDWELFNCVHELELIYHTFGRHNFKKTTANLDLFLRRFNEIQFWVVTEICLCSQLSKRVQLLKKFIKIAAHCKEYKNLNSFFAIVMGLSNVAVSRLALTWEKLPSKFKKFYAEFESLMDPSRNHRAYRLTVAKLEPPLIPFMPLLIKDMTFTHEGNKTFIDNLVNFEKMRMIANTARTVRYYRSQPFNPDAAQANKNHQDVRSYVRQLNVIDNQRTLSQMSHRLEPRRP

[12] = biological target: Rap guanine nucleotide exchange factor 4 (Homo sapiens) (UniProt Q8WZA2); assay: Confirmatory qHTS for antagonist of cAMP-regulated guanine nucleotide exchange factor 4 (EPAC2) (AID 1645885); also: nearly all actives have a fitted effect of over 25% in size; also: potency is read from the fitted curve at half-maximal effect
[13] = biological target: Cytochrome P450 1A2 (Homo sapiens) (UniProt P05177); assay: p450-cyp1a2 (AID 410; calls by dose curve; also: potency is read from the fitted curve at half-maximal effect;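 as to activity change, negative = inhibition: -100% = full effect of reference inhibitor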)
Cytochrome P450 1A2 (Homo sapiens), sequence (P05177 whole entry, looked up): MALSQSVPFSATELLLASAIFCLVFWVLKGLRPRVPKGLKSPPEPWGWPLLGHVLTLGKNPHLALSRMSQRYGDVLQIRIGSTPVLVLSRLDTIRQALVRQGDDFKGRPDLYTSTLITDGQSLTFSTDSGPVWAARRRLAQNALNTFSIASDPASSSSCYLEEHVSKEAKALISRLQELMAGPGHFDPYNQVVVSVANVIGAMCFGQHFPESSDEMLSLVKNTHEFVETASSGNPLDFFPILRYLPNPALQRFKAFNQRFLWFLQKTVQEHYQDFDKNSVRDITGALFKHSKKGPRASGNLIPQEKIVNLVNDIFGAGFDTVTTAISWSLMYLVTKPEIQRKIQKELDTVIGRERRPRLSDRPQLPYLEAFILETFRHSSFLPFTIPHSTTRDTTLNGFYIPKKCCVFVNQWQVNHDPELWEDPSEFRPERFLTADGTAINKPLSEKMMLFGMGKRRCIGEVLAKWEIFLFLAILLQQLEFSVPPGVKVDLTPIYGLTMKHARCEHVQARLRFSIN
Method in brief: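 20nM CYP1A2 with 100uM Luciferin-ME (at Km) in 100mM KPO4; compound preincubated 10 min, NADPH regeneration added, 60 min at room temperature. Luciferin quantified by luminescence after detection reagent; normalized to 57 uM furafylline.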

[14] = biological target: 3',5'-cyclic-AMP phosphodiesterase 4B (Homo sapiens) (UniProt Q07343); assay: qHTS Assay for Inhibitors of PDE-IV (AID 607; active = well fitted activation curve with a large enough effect in the main read-out, with a control signal flat, not every such curve was filed as active; also: % of control where 0% means no effect)
3',5'-cyclic-AMP phosphodiesterase 4B (Homo sapiens), sequence (Q07343 whole entry, looked up): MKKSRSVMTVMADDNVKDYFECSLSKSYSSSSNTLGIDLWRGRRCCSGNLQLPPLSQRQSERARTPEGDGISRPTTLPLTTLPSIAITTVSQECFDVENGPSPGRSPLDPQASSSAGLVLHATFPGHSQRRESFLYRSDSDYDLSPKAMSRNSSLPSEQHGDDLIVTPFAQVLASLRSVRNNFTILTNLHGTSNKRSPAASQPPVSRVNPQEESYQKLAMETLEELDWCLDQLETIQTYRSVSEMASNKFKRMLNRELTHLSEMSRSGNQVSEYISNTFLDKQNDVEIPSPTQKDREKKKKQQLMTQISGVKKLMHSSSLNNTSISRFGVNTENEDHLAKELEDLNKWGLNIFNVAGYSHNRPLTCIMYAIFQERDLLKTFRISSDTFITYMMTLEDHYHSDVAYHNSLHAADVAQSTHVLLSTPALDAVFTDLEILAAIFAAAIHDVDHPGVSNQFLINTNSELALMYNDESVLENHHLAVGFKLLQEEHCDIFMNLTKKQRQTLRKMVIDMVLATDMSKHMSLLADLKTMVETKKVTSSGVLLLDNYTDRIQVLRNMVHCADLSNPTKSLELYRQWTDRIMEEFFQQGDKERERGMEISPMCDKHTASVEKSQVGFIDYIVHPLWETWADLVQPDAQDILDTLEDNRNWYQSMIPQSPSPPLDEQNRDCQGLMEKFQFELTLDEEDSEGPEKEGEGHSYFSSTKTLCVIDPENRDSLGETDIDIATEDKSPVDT
Method in brief: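 HEK293 ACTOne cells with CNG channel (1000/well), endogenous PDE4; membrane potential dye, compounds up to 22.9 uM final. Fluorescence Ex 535/Em 590; RO 20-1724 (100 uM final) as reference.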

[15] = qHTS Assay for Lipid Storage Modulators (AID 1519; calls by dose curve); conditions: Drosophila S3 cells, BODIPY lipid droplet/cell ratio, laser cytometry, cells loaded with oleic acid; for activity change, negative = inhibition: at 57.5 µM (top of the series)
Method in brief: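 Cells seeded at 5,000 per well were treated with compounds over a concentration series and loaded with oleic acid (400 uM, as added). Lipid droplet fluorescence (488 nm excitation, 500-530 nm channel) was read by laser-scanning cytometry and normalized to 20 uM Triacsin C.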

[16] = biological target: Ubiquitin carboxyl-terminal hydrolase 1 (Homo sapiens) (UniProt O94782); assay: Inhibitors of USP1/UAF1: Pilot qHTS (AID 504865); also: nearly all actives have a fitted effect of over 35% in size; also: potency is read from the fitted curve at half-maximal effect
Ubiquitin carboxyl-terminal hydrolase 1 (Homo sapiens), sequence (O94782 whole entry, looked up): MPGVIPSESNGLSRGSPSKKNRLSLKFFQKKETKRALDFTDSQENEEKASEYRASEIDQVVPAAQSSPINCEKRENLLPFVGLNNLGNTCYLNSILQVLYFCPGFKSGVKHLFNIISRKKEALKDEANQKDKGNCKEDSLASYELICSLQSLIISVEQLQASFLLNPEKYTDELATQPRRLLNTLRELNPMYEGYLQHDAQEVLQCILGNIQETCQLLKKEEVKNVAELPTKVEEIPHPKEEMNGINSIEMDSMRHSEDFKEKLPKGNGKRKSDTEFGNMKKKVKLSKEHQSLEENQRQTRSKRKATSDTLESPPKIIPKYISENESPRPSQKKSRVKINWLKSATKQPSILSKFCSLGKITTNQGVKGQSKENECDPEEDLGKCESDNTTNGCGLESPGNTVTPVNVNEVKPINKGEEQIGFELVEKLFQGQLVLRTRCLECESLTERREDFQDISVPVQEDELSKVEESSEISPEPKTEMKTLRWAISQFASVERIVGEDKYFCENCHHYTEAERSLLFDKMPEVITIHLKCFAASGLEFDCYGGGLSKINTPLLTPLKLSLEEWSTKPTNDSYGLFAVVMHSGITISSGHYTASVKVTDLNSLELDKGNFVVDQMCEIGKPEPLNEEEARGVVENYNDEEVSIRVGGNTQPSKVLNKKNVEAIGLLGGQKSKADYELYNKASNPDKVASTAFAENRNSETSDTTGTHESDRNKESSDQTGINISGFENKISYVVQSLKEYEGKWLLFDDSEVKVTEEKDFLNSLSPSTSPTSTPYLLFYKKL
Method in brief: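 USP1/UAF1 complex at 1 nM preincubated 15 min at room temperature with compound, then Ub-Rho substrate added at 150 nM final. Fluorescence (480/540 nm) read kinetically in 50 mM HEPES pH 7.8, 0.5 mM EDTA, 1 mM TCEP, 0.1 mg/ml BSA, 0.01% Tween-20.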

[17] = biological target: Cytochrome P450 3A4 (Homo sapiens) (UniProt P08684); assay: qHTS Assay for Inhibitors and Substrates of Cytochrome P450 3A4 (AID 884); also: nearly all actives have a fitted effect of over 50% in size; also: potency is read from the fitted curve at half-maximal effect
Method in brief: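 20 nM human CYP3A4 with 25 uM Luciferin-PPXE (at KM) in 200 mM KPO4, preincubated 10 min with compound; NADPH regeneration started a 60 min RT reaction. Luciferin detected by luminescence, normalized to 57 uM ketoconazole as full inhibition.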

[18] = AP1 Signaling Pathway (AID 357; active = well fitted curve in either direction with a large enough effect, not every such curve was filed as active); conditions: ME-180 (cervical carcinoma) AP-1-bla reporter, EGF-induced, beta-lactamase ratio, 5 h; at 7.69 µM (top of the series) unless noted
Method in brief: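 Titration-series screen for positive or negative modulators of EC50 EGF-induced signaling in ME-180 cells carrying an AP-1-driven beta-lactamase reporter. After 5 hours at 37 degrees Celsius, CCF4 460nm/530nm emission ratio gave %Activity; AC50 values derived.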

[19] = biological target: Cytochrome P450 3A4 (Homo sapiens) (UniProt P08684); assay: qHTS Assay for Activators of Cytochrome P450 3A4 (AID 885); also: nearly all actives have a fitted effect of over 65% in size
Method in brief: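 Human CYP3A4 (20 nM) with Luciferin-PPXE at 25 uM (its KM) in 200 mM KPO4; 10 min compound preincubation, then NADPH regeneration and 60 min reaction at RT. Luciferin read by luminescence; normalized to 57 uM ketoconazole full inhibition.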

[20] = biological target: Dual specificity protein kinase CLK4 (Homo sapiens) (UniProt Q9HAZ1); assay: qHTS Assay for Inhibitors of CDC-like Kinase 4 (ADP-FP Assay) (AID 1795);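 also: recombinant human CLK4 phosphorylating RS repeat peptide at 1 µM ATP; % is scaled to controls: 0 for no effect and ±100 for the full control effect; nearly all actives have a fitted effect of over 60% in size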
Method in brief: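 Recombinant Clk4 (6.25 nM) phosphorylated 100 uM RS repeat peptide with 1 uM ATP in 25 mM Tris pH 7.5, 10 mM MgCl2, 0.5 mM EGTA, 2.5 mM DTT, 0.01% Triton X-100 for 1 h. ADP was detected by Transcreener ADP2 competitive fluorescence polarization after 30 min at room temperature.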

[21] = measured here: cell count channel max response
[22] = measured here: lipid channel max response

COc1ccc(CNc2cc(-c3ccccc3C)ncn2)c(OC)c1
inactive: Potency [1] > 11.4 µM | activity change, negative = inhibition [2] -16.6% | activity, negative = inhibition [3] -12.7% | Potency [4] > 46 µM | Potency [5] > 46 µM | Potency [6] | Potency [7] | outcome [8] | Potency [9] | Potency [10] | Potency [11] | Potency [12]

CCCCCCCCCCCCCC(=O)O[C@H](CC(=O)O)C[N+](C)(C)C
active: Potency [16] 79.4 µM
inactive: Potency [13] | Potency [4] > 46 µM | Potency [5] > 46 µM | Potency [6] | Potency [14] | activity change, negative = inhibition [15] 3.49% | outcome [8]
-2.97%: max response [15, 22]
-5.36%: max response [15, 21]

OC[C@H]1O[C@@H](n2cnc3c(NCc4ccco4)ncnc32)[C@H](O)[C@@H]1O
-19.8%: max response [15, 22]
inactive: Potency [17] | activity change, negative = inhibition [15] -9.06% | outcome [8]
-12.6%: max response [15, 21]

COc1cccc(-c2ccc3ncnc(NCc4ccccc4OC)c3c2)c1
inactive: Potency [4] > 46 µM | Potency [5] > 46 µM | Potency [6] | Potency [14] | activity change, negative = inhibition [15] 5.94% | Potency [16] | outcome [8]
-13.1%: max response [15, 22]
-19.3%: max response [15, 21]

Cc1ccccc1-c1nc(N(C)Cc2ccco2)c2ccccc2n1
inactive: Potency [1] > 11.4 µM | activity change, negative = inhibition [18] 13.9% | activity change, negative = inhibition [2] -24% | activity, negative = inhibition [3] -5.08% | Potency [4] > 46 µM | Potency [5] > 46 µM | Potency [6] | Potency [19] | Potency [20] | outcome [8] | Potency [9] | Potency [10] | Potency [11]
active: Potency [13] 1.58 µM | Potency [16] 28.2 µM | Potency [12] 35 µM

Clc1cccc2c1CN(C1=NCCN1)C2
inactive: Potency [4] > 46 µM | Potency [5] > 46 µM | Potency [6] | Potency [14] | activity change, negative = inhibition [15] 3.4% | Potency [16] | outcome [8]
12.9%: max response [15, 21]
active: Potency [13] 0.398 µM
20.6%: max response [15, 22]

COCCNc1nc(-c2ccccc2C)nc2ccccc12
inactive: activity change, negative = inhibition [2] -2.48% | activity, negative = inhibition [3] 5.05% | Potency [5] > 46 µM | Potency [6] | Potency [14] | Potency [19] | activity change, negative = inhibition [15] 7.59% | outcome [8]
22.3%: max response [15, 22]
active: Potency [13] 1.26 µM
3.47%: max response [15, 21]

COc1ccc(CNc2ncnc3ccc(-c4c(C)noc4C)cc23)c(OC)c1
inactive: Potency [1] > 11.4 µM | Potency [4] > 46 µM | Potency [5] > 46 µM | Potency [6] | Potency [19] | Potency [20] | outcome [8] | Potency [9] | Potency [10] | Potency [11] | Potency [12]
active: Potency [13] 15.8 µM | Potency [17] 3.16 µM | Potency [7] 10 µM
